This is an account of results in PubChem BioAssay AID492950 (Southern Research Specialized Biocontainment Screening …, 2010).

Measured potencies and affinities stand elsewhere. Unmarked numbers belong to inactive results. Calls of active or inactive are those of the source. No rule for the calls is given here.

The assay can be described thus: viability loss in mammalian cells – cytotoxicity control, dose response (AID 492950). Particulars: mammalian cell viability, cytotoxicity counter-screen; series mostly up to 40 µM; viability: at the top concentration.
For `Cc1ccc(-c2[nH]nc3c2C(c2ccc(OC(=O)N4CCOCC4)cc2)C(C#N)=C(N)O3)cc1` (stereo not given), the “viability” value was 99.1%.

With `Cc1cc(-c2[nH]nc3c2C(c2ccc(Cl)cc2)C(C#N)=C(N)O3)c(C)s1` (stereo not given), the “viability” value was 91.7%.

As for `C/C(=N\NC(=O)Cc1cc(=O)[nH][nH]1)c1cccc([N+](=O)[O-])c1`, the “viability” value is 91.2%.

As to `COc1ccc(/C=C2/C(=O)N(c3ccccc3)N=C2C)c(OC)c1`, the “viability” value is 90.2%.

As for `O=C(Cc1ccccc1)c1c[nH]c(C(=O)C(Cl)(Cl)Cl)c1`, the “viability” value was 98.5%.

Consider `CCOC(=O)C/C(C)=N/NC(=O)COc1ccccc1C`, for which the “viability” value is 89.7%.

Take `COc1ccc(-c2[nH]nc3c2C(c2ccoc2)C(C#N)=C(N)O3)cc1` (stereo not given): the “viability” value is 94.6%.

Turning to `CCC(C)[C@@H](NC(=O)OC(C)(C)C)c1nnc(S(=O)(=O)Cc2cccc(C)c2)o1` (stereo not given in full), the “viability” value is 85.8%.

On to `CSCCC1C(C#N)=C(N)Oc2n[nH]c(-c3cccs3)c21` (stereo not given), for which the “viability” value is 89.6%.

With `CCOc1ccccc1C1C(C#N)=C(N)Nc2onc(-c3ccccc3)c21` (stereo not given), the “viability” value was 75.6%.

For the molecule `Cc1ccc(-n2nnc3c(SCC(=O)NCC4CCCO4)ncnc32)cc1` (stereo not given), the “viability” value is 92.2%.

Consider `Cc1ccc(C2C(C#N)=C(N)Oc3n[nH]c(-c4cccs4)c32)cc1` (stereo not given), for which the “viability” value is 85.6%.

With `Cc1ccc(SCc2[nH]nc3c2C2(CCSCC2)C(C#N)=C(N)O3)cc1`, the “viability” value was 102%.

Turning to `CCCc1c(-c2ccc(O)cc2)nn(-c2ccc(O)cc2)c1-c1ccc(O)cc1`, the “viability” value is 74.2%.

Turning to `Cc1ccsc1/C=N/NC(=O)Cc1cc(=O)[nH][nH]1`, the “viability” value is 90.7%.

For `Fc1ccc(Nc2nc(Oc3ccccc3F)nc(N3CCCC3)n2)cc1`, the “viability” value is 72.5%.

As to `Cc1[nH]n(-c2ccccc2)c(=O)c1C(c1cccc([N+](=O)[O-])c1)c1c(C)[nH]n(-c2ccccc2)c1=O`, the “viability” value is 89.2%.

Regarding `CC(/C=N/NC(=O)Cc1cc(=O)[nH][nH]1)=C\c1ccccc1`, the “viability” value was 88.2%.

With `COc1cccc(-c2[nH]nc3c2C(c2ccsc2)C(C#N)=C(N)O3)c1` (stereo not given), the “viability” value is 89%.

On to `COC(=O)C(C#N)C(c1cccnc1)c1c(C)[nH][nH]c1=O` (stereo not given), for which the “viability” value was 82.6%.

In the case of `O=C(CSc1nnc(-c2ccccc2Cl)o1)Oc1ccc(Br)cc1`, the “viability” value was 89.2%.

Turning to `O=C(Cc1cc(=O)[nH][nH]1)N/N=C/c1c(Cl)cccc1Cl`, the “viability” value is 91.8%.

Consider `CC1=NNC(=O)C1Cc1c(Cl)cccc1Cl` (stereo not given), for which the “viability” value is 93.8%.

`N#CC1=C(N)Oc2n[nH]c(-c3cccs3)c2C1c1cccs1` (stereo not given): the “viability” value is 82.8%.

On to `O=c1cc(-c2ccc(Br)cc2)[nH][nH]1`, for which the “viability” value was 91.1%.

Consider `C/C(=N\NC(=O)c1ccncc1)c1cc2ccccc2oc1=O`, for which the “viability” value was 92.7%.

As to `O=C(Cc1cc(=O)[nH][nH]1)N/N=C/c1cccc(Cl)c1Cl`, the call was inactive.

As for `O=C(Cc1cc(=O)[nH][nH]1)N/N=C/c1ccccc1Cl`, the “viability” value was 95.8%.

On to `CCCCCCOC(=O)c1ccc(OC(=O)c2cccnc2)cc1`, for which the “viability” value is 95.7%.

Consider `O=C(Cc1cc(=O)[nH][nH]1)N/N=C/C(Cl)=C/c1ccccc1`, for which the “viability” value is 99.4%.
